Targets with a hit are over-represented here; the source holds about 7,900 in all. About 0.6% of all pairs of compound and target were hits.
What follows are molecules tested against ZNF580 (UniProt Q9UK33) (assay: log2 fold change, soluble protein after heating vs DMSO (PISA); higher = thermal stabilisation; K562 cells, 10 uM, 30 min; active = over 0.2 and 3.5 SD of the protein, either way, in both replicates (recomputed)).
Summary of the method: (§1)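 K562 cells at 2×10^6 cells/mL were treated with 10 μM compound for 30 min. Aliquots were heated for 3 min across 48°C-58°C, pooled, and extracted in PBS with 0.5% NP-40 at 4°C; soluble protein was the supernatant after 21,000xg for 90 min. Soluble protein was quantified by TMTpro 16plex LC-MS/MS with channel sums equalised, and reported as log2 fold change in thermal stability against DMSO controls, with values from duplicates.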

ZNF580, sequence (Q9UK33 whole entry, looked up): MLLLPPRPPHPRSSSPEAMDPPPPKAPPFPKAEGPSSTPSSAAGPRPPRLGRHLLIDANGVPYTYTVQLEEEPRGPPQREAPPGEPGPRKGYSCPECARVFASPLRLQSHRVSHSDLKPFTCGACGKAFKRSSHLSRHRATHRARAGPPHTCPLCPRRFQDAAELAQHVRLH

log2 fold change, inactive:
CNC(=O)c1ccc(Nc2ncc(C(F)(F)F)c(NCc3nccnc3N(C)S(C)(=O)=O)n2)cc1 [defactinib] -0.099
CCCS(=O)(=O)Nc1ccc(F)c(C(=O)c2c[nH]c3ncc(Cl)cc23)c1F 0.069
Cc1ccc2c(=O)c3ccccc3n(CCCN)c2c1C -0.196
COC(=O)[C@H](CCSC)NC(=O)c1ccc(NC[C@@H](N)CS)cc1-c1ccccc1 -0.082
CCCS(=O)(=O)Nc1ccc(F)c(C(=O)c2c[nH]c3ncc(-c4ccc(Cl)cc4)cc23)c1F [vemurafenib] 0.042
Cn1cncc1[C@@](N)(c1ccc(Cl)cc1)c1ccc2c(c1)c(-c1cccc(Cl)c1)cc(=O)n2C [tipifarnib] -0.204
Cc1ccc(Sc2cncc3sc(C(N)=O)cc23)cc1 0.16
CC[C@@H]1C(=O)N(C)c2cnc(Nc3ccc(C(=O)N[C@H]4CC[C@H](N5CCN(CC6CC6)CC5)CC4)cc3OC)nc2N1C(C)C [volasertib] 0.025
CS(=O)(=O)CCNCc1ccc(-c2ccc3ncnc(Nc4ccc(OCc5cccc(F)c5)c(Cl)c4)c3c2)o1 [lapatinib] -0.025
CN(C)CC(=O)Nc1ccc2[nH]c(=O)c3ccccc3c2c1 0.046
NCC(=O)Nc1ccc(-n2nc(C(F)(F)F)cc2-c2ccc3c(ccc4ccccc43)c2)cc1 -0.038
O=C(Nc1cccc(Nc2ncc(Br)c(NCCc3cnc[nH]3)n2)c1)N1CCCC1 0.062
CN1CCc2c(c3ccccc3n2Cc2ccc(C(=O)NO)cc2)C1 [Tubastatin A] -0.08
COc1cc2nc(-c3cc(F)ccc3O)nc(N[C@@H]3CNC[C@H]3C(C)(C)O)c2cc1OC 0.093

The molecules below were run against ZNF609 (UniProt O15014) in the same assay as above.
ZNF609, sequence (O15014 whole entry, looked up): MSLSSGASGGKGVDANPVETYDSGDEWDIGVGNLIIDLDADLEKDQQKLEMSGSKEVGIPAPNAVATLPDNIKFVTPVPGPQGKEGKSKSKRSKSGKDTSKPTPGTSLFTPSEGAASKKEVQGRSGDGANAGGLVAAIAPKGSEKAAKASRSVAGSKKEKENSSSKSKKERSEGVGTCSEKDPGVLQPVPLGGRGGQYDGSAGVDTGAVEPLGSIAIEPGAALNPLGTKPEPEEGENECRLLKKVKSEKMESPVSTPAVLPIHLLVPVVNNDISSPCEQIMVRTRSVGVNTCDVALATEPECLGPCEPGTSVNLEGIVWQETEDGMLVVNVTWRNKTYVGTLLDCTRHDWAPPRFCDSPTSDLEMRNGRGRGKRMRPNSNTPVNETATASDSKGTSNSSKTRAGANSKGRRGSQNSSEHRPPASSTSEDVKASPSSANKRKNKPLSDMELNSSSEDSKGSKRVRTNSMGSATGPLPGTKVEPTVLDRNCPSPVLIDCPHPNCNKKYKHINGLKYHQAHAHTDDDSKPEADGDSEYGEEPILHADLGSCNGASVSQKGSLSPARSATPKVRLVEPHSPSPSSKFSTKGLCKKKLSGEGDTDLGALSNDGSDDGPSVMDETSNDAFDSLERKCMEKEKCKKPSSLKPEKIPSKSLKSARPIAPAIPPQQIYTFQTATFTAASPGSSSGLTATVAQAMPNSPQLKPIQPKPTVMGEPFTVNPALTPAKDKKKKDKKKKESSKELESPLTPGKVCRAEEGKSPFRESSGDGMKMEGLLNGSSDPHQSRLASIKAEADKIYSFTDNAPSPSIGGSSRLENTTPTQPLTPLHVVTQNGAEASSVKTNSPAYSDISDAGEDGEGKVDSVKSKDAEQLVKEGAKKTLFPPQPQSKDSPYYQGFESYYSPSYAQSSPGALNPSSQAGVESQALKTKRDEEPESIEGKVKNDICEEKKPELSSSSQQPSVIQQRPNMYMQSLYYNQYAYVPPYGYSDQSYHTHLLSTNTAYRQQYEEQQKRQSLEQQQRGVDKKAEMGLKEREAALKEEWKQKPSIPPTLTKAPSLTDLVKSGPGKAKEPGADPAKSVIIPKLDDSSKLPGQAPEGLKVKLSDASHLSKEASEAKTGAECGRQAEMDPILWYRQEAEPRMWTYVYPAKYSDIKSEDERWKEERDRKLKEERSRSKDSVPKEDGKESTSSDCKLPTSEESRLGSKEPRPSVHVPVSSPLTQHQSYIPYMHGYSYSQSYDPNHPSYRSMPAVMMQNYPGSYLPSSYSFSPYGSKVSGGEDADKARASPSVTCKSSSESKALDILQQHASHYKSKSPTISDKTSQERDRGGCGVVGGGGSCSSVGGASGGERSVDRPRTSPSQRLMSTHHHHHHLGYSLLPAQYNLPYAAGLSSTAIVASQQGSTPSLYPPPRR
Summary of the method: as §1

log2 fold change, inactive:
Cc1ccc(NC(=O)c2ccc(CN3CC[C@H](N(C)C)C3)c(C(F)(F)F)c2)cc1Nc1nccc(-c2cncnc2)n1 [bafetinib] -0.233
CNC(=O)c1ccc(Nc2ncc(C(F)(F)F)c(NCc3nccnc3N(C)S(C)(=O)=O)n2)cc1 [defactinib] -0.046
CCCS(=O)(=O)Nc1ccc(F)c(C(=O)c2c[nH]c3ncc(Cl)cc23)c1F 0.036
Cc1ccc(NC(=O)c2cccc(N(C)C)c2)cc1NC(=O)c1ccc(O)cc1 0.162
CCN(CCCOc1ccc2c(Nc3cc(CC(=O)Nc4cccc(F)c4)[nH]n3)ncnc2c1)CCOP(=O)(O)O [barasertib] 0.039
Cc1ccc2c(=O)c3ccccc3n(CCCN)c2c1C 0.205
COC(=O)[C@H](CCSC)NC(=O)c1ccc(NC[C@@H](N)CS)cc1-c1ccccc1 0.019
CCCS(=O)(=O)Nc1ccc(F)c(C(=O)c2c[nH]c3ncc(-c4ccc(Cl)cc4)cc23)c1F [vemurafenib] 0.025
O=C1NC(=O)/C(=C\c2ccc3nccnc3c2)S1 -0.006
CC(C)c1cnn2c(NCc3ccccc3)cc(NCCCCCCN)nc12 -0.042
Cn1cncc1[C@@](N)(c1ccc(Cl)cc1)c1ccc2c(c1)c(-c1cccc(Cl)c1)cc(=O)n2C [tipifarnib] 0
Cc1ccc(Sc2cncc3sc(C(N)=O)cc23)cc1 -0.045
CNC(=O)c1ccccc1Nc1nc(Nc2ccc(N3CCOCC3)cc2OC)ncc1Cl -0.057
CN(CCOc1ccc(C[C@@H]2SC(=O)NC2=O)cc1)c1ccccn1 (racemic) [rosiglitazone] 0.027
Cn1cc(-c2ccc3nnc(C(F)(F)c4ccc5ncccc5c4)n3n2)cn1 -0.286
CC(C)(C)Cn1c(N)nc2ccc(-c3[nH]c(C(C)(C)C)nc3-c3ccc(F)cc3)nc21 [ralimetinib] -0.053
Cc1ccc(C(=O)N(CCCN)[C@@H](c2nc3cc(Cl)ccc3c(=O)n2Cc2ccccc2)C(C)C)cc1 [ispinesib] 0.014
CC[C@@H]1C(=O)N(C)c2cnc(Nc3ccc(C(=O)N[C@H]4CC[C@H](N5CCN(CC6CC6)CC5)CC4)cc3OC)nc2N1C(C)C [volasertib] -0.328
CS(=O)(=O)CCNCc1ccc(-c2ccc3ncnc(Nc4ccc(OCc5cccc(F)c5)c(Cl)c4)c3c2)o1 [lapatinib] 0.09
C#Cc1cccc(Nc2ncnc3cc(OCCOC)c(OCCOC)cc23)c1 [erlotinib] 0.03
CCn1c(C(=O)N(C2CC2)C2CC2)cc2c3c(ncn3C)c(Nc3cc(C)n(C)n3)nc21 0.007
NC(=O)c1ccc2nc(-c3ccc(Oc4ccc(Cl)cc4)cc3)[nH]c2c1 0.029
CC(C)C[C@@H](C=O)NC(=O)[C@H](CC(C)C)NC(=O)[C@H](CC(C)C)NC(=O)OCc1ccccc1 0.031
C=CC(=O)N1CCC[C@@H](n2nc(-c3ccc(Oc4ccccc4)cc3)c3c(N)ncnc32)C1 [ibrutinib] -0.024
CN(C)CC(=O)Nc1ccc2[nH]c(=O)c3ccccc3c2c1 0.047
NCC(=O)Nc1ccc(-n2nc(C(F)(F)F)cc2-c2ccc3c(ccc4ccccc43)c2)cc1 -0.076
O=C(Nc1cccc(Nc2ncc(Br)c(NCCc3cnc[nH]3)n2)c1)N1CCCC1 -0.035
Oc1cc(-c2nc(-c3ccccc3)[nH]c2-c2ccncc2)ccc1Cl 0.01
CN1CCc2c(c3ccccc3n2Cc2ccc(C(=O)NO)cc2)C1 [Tubastatin A] -0.126
COc1cc2nc(-c3cc(F)ccc3O)nc(N[C@@H]3CNC[C@H]3C(C)(C)O)c2cc1OC 0.205
